# Results with a measured potency or affinity are listed apart. Active and inactive are the calls of the source.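 How the source made its calls: active means compounds lowering HDL dye uptake whose fitted half-effect dose is at most twice the top valid dose; inconclusive means flat curve with moderate signal loss, or poor fit; inactive means the rest.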
# Target: Scavenger receptor class B member 1 (Mus musculus) (UniProt Q61009)
# Experiment: inhibitors of SR-BI dependent HDL uptake, dose response, ldlA[mSR-BI] CHO cells, fluorescence plate reader, dry powder, set 9 (AID 623880)
# Settings: DiI-HDL uptake fluorescence, 3 h; series mostly up to 35 µM
# Chain of Scavenger receptor class B member 1 (Mus musculus) (Q61009 whole entry, looked up): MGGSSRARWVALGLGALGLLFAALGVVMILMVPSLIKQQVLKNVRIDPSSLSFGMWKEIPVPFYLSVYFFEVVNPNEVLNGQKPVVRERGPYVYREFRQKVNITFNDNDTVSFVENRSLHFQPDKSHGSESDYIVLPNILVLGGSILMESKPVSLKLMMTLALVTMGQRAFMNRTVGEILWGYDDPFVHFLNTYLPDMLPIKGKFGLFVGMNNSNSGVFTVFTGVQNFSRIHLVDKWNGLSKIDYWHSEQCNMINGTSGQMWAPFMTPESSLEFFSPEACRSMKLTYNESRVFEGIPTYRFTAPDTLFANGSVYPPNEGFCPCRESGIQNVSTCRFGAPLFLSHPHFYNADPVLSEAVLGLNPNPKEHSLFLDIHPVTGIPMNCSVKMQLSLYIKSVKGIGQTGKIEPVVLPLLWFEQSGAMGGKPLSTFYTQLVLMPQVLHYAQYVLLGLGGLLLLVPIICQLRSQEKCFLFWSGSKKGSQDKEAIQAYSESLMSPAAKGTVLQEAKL
smiles,measurement,value
Cc1ccc(OCc2cc(C(=O)N3CCCC(O)C3)no2)cn1 (stereo unspecified),outcome,inactive
